# From PubChem BioAssay (Tox21)
# “And” between values parts separate entries of the source, which are not always exact repeats. Identical values can stand only once. Results filed as inconclusive are left out. Where a call stands in place of a potency, no number is given. More than one record can exist for a structure, and the calls need not agree. The source made the active and inactive calls. The call rests on the fitted dose curve; in most records, active means well fitted activation curve with a large enough effect in the repeat runs; inconclusive means weak or mixed curves; inactive means no such curve, though single readings can be large or run the other way.
# Target: Nuclear receptor subfamily 1 group I member 2 (Homo sapiens) (UniProt O75469)
# Sequence (O75469 whole entry, looked up): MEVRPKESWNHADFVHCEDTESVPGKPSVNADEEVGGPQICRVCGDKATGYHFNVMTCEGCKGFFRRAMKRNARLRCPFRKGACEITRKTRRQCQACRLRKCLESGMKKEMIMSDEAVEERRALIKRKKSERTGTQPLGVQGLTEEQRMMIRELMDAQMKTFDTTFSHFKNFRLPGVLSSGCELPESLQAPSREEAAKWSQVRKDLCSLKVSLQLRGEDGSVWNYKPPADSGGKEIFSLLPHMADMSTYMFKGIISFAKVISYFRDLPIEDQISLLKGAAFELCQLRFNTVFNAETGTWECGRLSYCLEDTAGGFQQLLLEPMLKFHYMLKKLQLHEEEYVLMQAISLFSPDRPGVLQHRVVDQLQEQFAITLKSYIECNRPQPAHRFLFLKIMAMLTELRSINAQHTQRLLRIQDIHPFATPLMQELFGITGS
# Test: Human pregnane X receptor (PXR) small molecule agonists, qHTS assay (AID 1346982); further: nearly all actives have a fitted effect of over 35% in size
# Conditions: PXR-Luc HepG2, CYP3A4 luciferase reporter, 24 h; series mostly up to 92.4 µM
# From the text: National Center for Advancing Translational Sciences [NCATS]
# NIH Chemical Genomics Center [NCGC]
# U.S. Environmental Protection Agency [EPA]
# National Institutes of Environmental Health Sciences [NIEHS]
# National Toxicology Program [NTP]
# The human pregnane X receptor (hPXR) regulates the expression of several drug metabolizing enzymes and induction of these proteins is a major mechanism for developing drug resistance in cancer. One such key enzyme catalyzing the drug metabolism is cytochrome P450 3A4 (CYP3A4). Changes in CYP3A4 expression affect drug metabolism, thereby reducing the therapeutic efficacy and altering toxicological response to a drug and which finally causes adverse drug interaction. To screen Tox21 libraries for compounds that activate hPXR-mediated CYP3A4 gene expression, PXR-Luc HepG2 cells were used.
# PXR-Luc HepG2 cells were dispensed at 2,000 per well in 5uL of assay medium containing 5% charcoal-stripped FBS into white solid bottom 1536-well plates (Corning Life Sciences, Corning, NY) using a Multidrop Combi (Thermo Scientific, Waltham, MA) dispenser. The assay plates were incubated at 37 C and 5% CO2 for 5hr, and then 23nL of compounds dissolved in DMSO and positive control were transferred using a Pintool station (Wako, San Diego, CA). The assay plates were incubated at 37C and 5% CO2 for 24hr. For luciferase read, 4uL of ONE-Glo reagent (Promega Corporation, Madison, WI) was added to each well of the assay plates using Flying Reagent Dispenser (FRD, Aurora Discovery, San Diego, CA) and incubated the assay plates at room temperature for 30min. The luminescence signal was quantified using a ViewLux plate reader (Perkin Elmer, Shelton, CT).
# Potency means the concentration at half of the fitted maximal effect.
row,Structure (SMILES),Potency
1,CO[C@@H]1[C@H](OC(=O)NC(=O)CCl)CC[C@]2(CO2)[C@H]1[C@@]1(C)O[C@@H]1CC=C(C)C,10.6 µM (active)
2,CCn1cc[n+](C)c1,inactive and 48.6 µM (active)
3,CCOS(C)(=O)=O,inactive
4,CCC(COC(=O)c1cc(OC)c(OC)c(OC)c1)(c1ccccc1)N(C)C (stereo not given),29.8 µM (active)
5,CCCCCCC#N,inactive
6,CC1Sc2c(C(=O)O)c(=O)c3cc(F)c(N4CCNCC4)cc3n21 (stereo not given),inactive
7,CCc1ccc(C(=O)NN(C(=O)c2cc(C)cc(C)c2)C(C)(C)C)cc1,inactive
8,C[C@]12CC[C@H]3[C@@H](CCC4=CC(=O)CC[C@@H]43)[C@@H]1CC[C@@H]2OC(=O)CCC1CCCCC1,inactive
9,C=CCCl,inactive
10,CC[C@H]1C[C@H]2[C@@H]3CCC4=CC(=O)CC[C@@H]4[C@H]3CC[C@]2(C)[C@H]1O,9.44 µM (active)
11,O=C1C(Cl)C(CCl)CN1c1cccc(C(F)(F)F)c1 (stereo not given),24.3 µM (active)
12,Nc1nc(=S)[nH][nH]1,inactive
13,c1ccoc1,inactive
14,COc1c(C(C)(C)C)cc([N+](=O)[O-])c(C)c1[N+](=O)[O-],9.61 µM (active)
15,C=COC(C)=O,inactive
16,N#Cc1cc(I)c(O)c(I)c1,54.5 µM (active)
17,CC1(C)CCC(Cc2ccc(Cl)cc2)C1(O)Cn1cncn1 (stereo not given),9.69 µM (active)
18,O=[N+]([O-])C(Br)(CO)CO,inactive
19,CC(C)(C)c1cc([N+](=O)[O-])cc([N+](=O)[O-])c1O,19.3 µM (active)
20,CCCCOC(=O)c1ccccc1C(=O)OCc1ccccc1,inactive and 21.7 µM (active)

row,Structure (SMILES),Potency
1,Cc1ccc(-c2c(Cl)nc(C#N)n2S(=O)(=O)N(C)C)cc1,9.68 µM (active)
2,c1cc2ccc3cccc4ccc(c1)c2c34,25.5 µM (active)
3,COP(=S)(OC)Oc1cc(Cl)c(I)cc1Cl,inactive
4,CC(=O)CCC(C)=O,inactive
5,O=S(=O)(O)C(F)(F)C(F)(F)C(F)(F)C(F)(F)F,inactive
6,CO/N=C(/C(=O)OC)c1ccccc1COc1ccccc1C,8.63 µM (active)
7,O=C(CCl)c1ccc(Cl)cc1Cl,60.8 µM (active) and 29.8 µM (active)
8,O=C(N[C@H](c1ccccc1)[C@@H]1CN2CCC1CC2)c1c(Cl)ccc(C(F)(F)F)c1Cl,inactive
9,C=CC(=O)NCNC(=O)C=C,30.6 µM (active)
10,CCCCNP(N)(N)=S,inactive
11,C=CC(=O)OCC(C)C,48.2 µM (active)
12,OCCCBr,inactive
13,CN(N=O)c1ccc([N+](=O)[O-])cc1,inactive
14,[CH3][Sn]([CH3])([Cl])[Cl],inactive
15,IC(I)=C(I)I,4.86 µM (active)
16,Cc1ccccc1C(=O)Nc1cccc(OC(C)C)c1,13.7 µM (active)
17,COCCOCCO,27.3 µM (active)
18,O=C(O)c1ccccc1C(=O)Nc1cccc2ccccc12,38.6 µM (active)
19,O=C(CBr)OCc1ccccc1,inactive
20,C=CC(=O)OCCCCO,inactive
